DAGLB inh: diacylglycerol lipase beta (human) inhibition; Q8NCG7; HEK293T DAGLB membrane lysate, EnzChek fluorogenic substrate; inhibition, % at 5.17 µM; hit rate 0.059% among 340,000; AID 504411; in the data active means inhibition above about 34%
Target sequence (Q8NCG7 whole entry, looked up): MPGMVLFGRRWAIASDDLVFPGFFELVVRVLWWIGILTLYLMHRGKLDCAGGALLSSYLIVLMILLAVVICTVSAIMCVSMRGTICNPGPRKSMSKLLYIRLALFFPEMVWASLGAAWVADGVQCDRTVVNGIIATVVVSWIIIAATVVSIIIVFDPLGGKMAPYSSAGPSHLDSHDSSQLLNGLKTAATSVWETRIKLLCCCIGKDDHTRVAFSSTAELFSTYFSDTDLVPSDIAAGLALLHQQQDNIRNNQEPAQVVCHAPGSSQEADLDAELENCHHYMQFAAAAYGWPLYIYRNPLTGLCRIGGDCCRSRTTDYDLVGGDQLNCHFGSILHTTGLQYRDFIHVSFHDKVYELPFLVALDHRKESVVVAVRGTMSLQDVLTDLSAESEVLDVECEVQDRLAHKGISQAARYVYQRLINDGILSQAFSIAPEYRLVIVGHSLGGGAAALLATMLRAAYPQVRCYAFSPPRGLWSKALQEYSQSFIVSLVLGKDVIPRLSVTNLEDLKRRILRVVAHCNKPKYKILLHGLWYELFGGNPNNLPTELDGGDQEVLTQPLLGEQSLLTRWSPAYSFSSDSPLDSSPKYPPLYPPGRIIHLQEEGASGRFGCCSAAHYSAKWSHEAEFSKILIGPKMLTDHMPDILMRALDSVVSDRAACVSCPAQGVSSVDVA
rCAG binder: molecules binding r(CAG) RNA repeats. inhibition, % at 3 µM. hit rate 1.3% among 370,000. AID 651821. r(CAG) RNA repeat, TO-PRO-1 dye displacement fluorescence;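 active means inhibition above the plate cutoff, the mean of all test compounds on that plate plus 3 SD, cut at about 35% in these data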;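 further: higher means more dye released from RNA so lower well fluorescence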
NadD block: blocks S. aureus nicotinate mononucleotide adenylyltransferase | hit rate 0.78% among 360,000 | purified NadD enzyme, colorimetric absorbance read-out | inhibition, % at 20 µM | AID 602399; in the data active means inhibition above about 26%
Pemphigus Ab inh: inhibitors of pemphigus antibody binding to human desmoglein-3 | AID 588358 | DSG3-coupled beads, scFv-anti-DSG3-GFP binding, flow cytometry; hits give low values | hit rate 0.48% among 310,000 | binding (percent of control), % at 10 µM;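 active means binding more than 3 SD below its plate's average and above zero; inconclusive means below that plate limit but binding exactly zero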;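 further: hits lower antibody fragment binding to DSG3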
MsrA inhibitor: inhibits bovine methionine sulfoxide reductase A; AID 651718; inhibition, % at 15.5 µM; purified bovine MsrA, absorbance read-out; hit rate 0.75% among 360,000; in the data active means inhibition above about 4.5%
MsrA act: activates bovine MsrA enzyme. purified bovine MsrA, absorbance read-out. activation, % at 10.6 µM. hit rate 0.3% among 360,000; in the data active means activation above about 7.5%
NadD conf: NadD (S. aureus) inhibition, single concentration confirmation; shares compounds with NadD block; hit rate 13% among 2,000; purified S. aureus NadD, colorimetric enzyme assay; AID 624309; inhibition, % at 20 µM; in the data active means inhibition mostly above about 42%, no sharp cut-off; inactive means mostly below about 42%
Each line names hits and unclear results; the compound was inactive in the other large screens (follow-up assays come after a bar, where shown). This is a sample that favours compounds with a hit; in the whole collection about 3.2% have one here.

Clc1ccc(C2=Nn3c(nnc3-c3cc(-c4ccccc4)n[nH]3)SC2)cc1	NadD block 44.7 | NadD conf inactive
COc1ccc(NC(=O)CSc2nc3nc(-c4cccs4)cc(C(F)(F)F)c3c(=O)[nH]2)c(OC)c1	NadD block 40.1 | NadD conf 59.6
CCCCCn1nnnc1C1(C)CCCCC(=O)N1Cc1ccco1 (stereo not drawn)	none (no result: DAGLB inh, NadD block, Pemphigus Ab inh, MsrA inhibitor, MsrA act)
COc1ccccc1CNC(=O)NC1CCN(CC(=O)Nc2ccc3c(c2)OCCO3)CC1	none (no result: DAGLB inh, NadD block, Pemphigus Ab inh, MsrA inhibitor, MsrA act)
COc1ccc(Br)cc1CNC(=O)CN1C(=O)C(c2ccccc2)Oc2cccnc21 (stereo not drawn)	NadD block 58.5 | NadD conf 52.2
COC(=O)[C@]12C[C@H](CC(=O)NCCCN3CCCC3=O)C(=O)N(Cc3ccc(Cl)cc3Cl)C1=C[C@H](C(C)(C)C)O[C@@H]2C	none (no result: DAGLB inh, NadD block, Pemphigus Ab inh, MsrA inhibitor, MsrA act)
Cc1[nH]c2ccccc2c1/C=C/c1nc2ccccc2c(=O)n1-c1ccc([N+](=O)[O-])cc1	NadD block 34 | NadD conf inactive
Cc1cc2cc(CNS(=O)(=O)c3ccc4ccccc4c3)ccc2n1C	NadD block 35 | NadD conf inactive
Nn1c(SCC(=O)Nc2cccc3ccccc23)nnc1-c1cc(-c2ccc(Cl)cc2)n[nH]1	none (no result: DAGLB inh, NadD block, Pemphigus Ab inh, MsrA inhibitor, MsrA act)
COc1ccc(Cl)cc1-c1cc(C(=O)NCc2ccc(F)cc2)[nH]n1	none (no result: DAGLB inh, Pemphigus Ab inh)
O=S1(=O)CC(N2CCCC2)CN1Cc1cn(Cc2ccc(F)cc2)nn1 (stereo not drawn)	none (no result: DAGLB inh, Pemphigus Ab inh)
CC(=O)c1c(C)[nH]c(C(=O)Nc2ccc(N3CCCCCC3)cc2)c1C	none
O=C(CC[C@H]1O[C@@H](n2ccc(=O)[nH]c2=O)[C@H](O)[C@@H]1O)N[C@H](Cc1ccccc1)C(=O)NCCCc1ccccc1	none (no result: DAGLB inh, Pemphigus Ab inh)
CN(CCOC(=O)c1occ2ccccc12)C1CN(Cc2cn(Cc3ccccc3Cl)nn2)S(=O)(=O)C1 (stereo not drawn)	none (no result: DAGLB inh, NadD block, Pemphigus Ab inh, MsrA inhibitor, MsrA act)
Cn1c(SCC(=O)N2c3ccccc3CCc3ccccc32)nnc1-c1cc2ccccc2cc1O	NadD block 56.1 | NadD conf 51.6
Cc1nn(C)cc1C(C(=O)NC1CCCCC1)N(Cc1ccccc1Cl)C(=O)c1cnccn1 (stereo not drawn)	none
CCCOc1ccc(F)cc1-c1cc(C(=O)NCc2cc(OC)cc(OC)c2)[nH]n1	none (no result: DAGLB inh, Pemphigus Ab inh)
N#CC1=C(S)N(c2ccccc2)C(c2ccc(-c3cccc(Cl)c3)o2)NC1=O (stereo not drawn)	NadD block 41.7 | NadD conf inactive
CCCNC(=O)c1ccc(N2CCC3(CC2)CC(c2cccc(Br)c2)=NO3)c(NC(=O)c2ccc(Cl)c([N+](=O)[O-])c2)c1	NadD block 30 | NadD conf inactive
c1ccc(Cn2ccc3ccc(-c4ccc5ccn(Cc6cccc(-c7cccs7)c6)c5c4)cc32)cc1	none (no result: DAGLB inh, NadD block, Pemphigus Ab inh, MsrA inhibitor, MsrA act)
COc1ccccc1C(=O)Nc1ccc(Oc2ncnc3sc(-c4ccccc4)cc23)cc1	none
Cc1cccc(-c2nnn3c2nc(NCCc2ccc(S(N)(=O)=O)cc2)c2ccccc23)c1	NadD block 34 | NadD conf inactive
CC(C)NC(=O)C1(C)CCCN1C/C=C/c1ccccc1 (stereo not drawn)	none (no result: DAGLB inh, Pemphigus Ab inh)
Cc1ccc(NC(=O)CN2C(=O)N/C(=C/c3ccc(C)o3)C2=O)cc1	none
CCCCCCCCN1C(=O)[C@H](CC(=O)NCc2ccc(OC)c(OC)c2)C[C@@]2(C(=O)OCC)CCCC=C12	none (no result: DAGLB inh, Pemphigus Ab inh)
O=C(NCc1ccco1)C12CN(Cc3ccccc3)CC1C(c1cccc([N+](=O)[O-])c1)=NO2 (stereo not drawn)	NadD block 36.4 (no result: Pemphigus Ab inh) | NadD conf inactive
O=C(Nn1cnnc1)c1cc(-c2ccccn2)nc2ccccc12	none
Cc1cc(=O)oc2c(O)c(O)ccc12	none
CCOC(=O)[C@@]12CCC3=C1N(CCC3)C(=O)[C@H](CC(=O)NCC13CC4CC(CC(C4)C1)C3)C2	none (no result: DAGLB inh, NadD block, Pemphigus Ab inh, MsrA inhibitor, MsrA act)
CCOC(=O)Cn1cc(CN2CCS(=O)(=O)N(Cc3ccc(F)cc3)C(C(=O)OC)C2)nn1 (stereo not drawn)	none (no result: DAGLB inh, NadD block, Pemphigus Ab inh, MsrA inhibitor, MsrA act)
COc1ccc(N=C(N)NC(=O)OCc2ccccc2)cc1	none (no result: DAGLB inh, NadD block, Pemphigus Ab inh, MsrA inhibitor, MsrA act)
CCc1cc2c(=O)n(CC(C)C)cnc2s1	none
CCOc1ccc(S(=O)(=O)N2CCC(C(=O)Nc3ccccc3N3CCCC3)CC2)cc1	none
O=C(c1ccccc1NS(=O)(=O)c1ccc(F)cc1)N1CCCCC1	none
CCOc1cccc(=O)c2c(C)n(CC(=O)c3ccccc3)c(C)c12	NadD block 48 | NadD conf inactive
Cc1c(NC(=O)/C(C#N)=C/c2ccc(-c3ccc(Cl)c(Cl)c3)o2)c(=O)n(-c2ccccc2)n1C	NadD block 33 | NadD conf inactive
O=C(N/N=C/c1ccccc1Cl)c1nc2ccc([N+](=O)[O-])cc2c(=O)[nH]1	NadD block 36 | NadD conf inactive
O=c1[nH]c(C2CCCN(S(=O)(=O)c3cccc(Cl)c3)C2)nc2c1nnn2Cc1ccc2c(c1)OCCO2 (stereo not drawn)	NadD block 58 | NadD conf 57
O=C1NC(=S)N/C1=C/c1cccc([N+](=O)[O-])c1	none
Cc1ccc(N=C2SC(C(=O)Nc3ccc(OC(F)(F)F)cc3)C(N)=C2C(=O)Nc2c(C)cc(C)cc2C)cc1 (stereo not drawn)	NadD block 33 | NadD conf inactive
C#CCCc1cocc1/C=[N+](\[O-])c1ccc(C(=O)OCC)cc1	NadD block 42.0 | NadD conf inactive
N#C/C(=C\c1ccc(-c2cccc([N+](=O)[O-])c2)o1)C(=O)Nc1nc(-c2cccs2)cs1	NadD block 42 | NadD conf inactive
COc1ccc(NC(=O)N2CCC(N(C)CCC(C)C)CC2)cc1OC	none (no result: DAGLB inh, NadD block, Pemphigus Ab inh, MsrA inhibitor, MsrA act)
COc1ccc(Cn2c(SCc3cc(C)ccc3C)nc3cc(OC)c(OC)cc3c2=N)cc1	NadD block 39 | NadD conf inactive
COc1ccc(NC(=O)CSc2nnnn2C2CC3C=CC2C3)cc1 (stereo not drawn)	Pemphigus Ab inh inconclusive
Fc1ccc(-c2nc3ccc(Br)cn3c2Cc2ccccc2)cc1	none
CCCC[C@H]1C2CC(OC(=O)Nc3ccc4c(c3)OCO4)C(C2)[C@H]2CCCCN21 (stereo partly drawn)	none (no result: DAGLB inh, NadD block, Pemphigus Ab inh, MsrA inhibitor, MsrA act)
CSc1nc2ccc(S(=O)(=O)N3CCOCC3)cc2s1	none
Cc1ccc[n+](-c2[nH]c(=O)sc2/C=N/N=C(\[O-])c2cccnc2)c1	none
Clc1ccc(C2=Nn3c(nnc3-c3n[nH]c4c3CCC4)SC2)cc1Cl	NadD block 30.4 | NadD conf inactive

High-throughput results deposited in PubChem by several laboratories.
